High-throughput results from PubChem BioAssay.
Rab9 prom act: activators of Rab9 promoter; Huh7 Rab9 promoter-luciferase reporter, luminescence, 24 h; hit rate 2.8% among 320,000; Potency, µM (series often up to 9.22 µM), for inactives: at the top dose activation, negative = inhibition, actives largely listed as activators; AID 485297; further: % of control where 0% means no effect; nearly all actives have a fitted effect of over 60% in size
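Cells were plated at 1500 per well in reduced-serum medium with 10% FBS and left 2 h. Compound in DMSO was then added for 24 h at 37 °C. Reporter signal was read by luminescence after 10 min with luciferase detection reagent.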
ELG1 genotox: induces genotoxicity in HEK293T cells with luciferase-tagged ELG1. HEK293T ELG1-luciferase reporter, luminescence, 16 h. Potency, µM (top dose mostly 46 µM), for inactives: at the highest dose activity change, positive = activation, most hits filed as activators. hit rate 1.3% among 330,000. AID 504466; further: % of control where 0% means no effect; nearly all actives have a fitted effect of over 60% in size
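Screening used a luciferase reporter fused to human ELG1 in HEK293T cells. Luminescence was read on a CCD plate imager after 16 hr exposure and 30 min ONE-Glo incubation.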
FLuc counter: firefly luciferase modulation, counter-screen for miR-21 project; AID 588342; purified FLuc, Km substrates, luminescence inhibition; hit rate 6.9% among 360,000; P08659; Potency, µM (highest dose often 57.5 µM), for inactives: at the top dose activity change, negative = inhibition, hits mostly inhibitors;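 further: plate controls were vehicle for no effect and reference inhibitor for full effect; nearly all actives have a fitted effect of over 55% in size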
Target sequence (P08659 whole entry, looked up): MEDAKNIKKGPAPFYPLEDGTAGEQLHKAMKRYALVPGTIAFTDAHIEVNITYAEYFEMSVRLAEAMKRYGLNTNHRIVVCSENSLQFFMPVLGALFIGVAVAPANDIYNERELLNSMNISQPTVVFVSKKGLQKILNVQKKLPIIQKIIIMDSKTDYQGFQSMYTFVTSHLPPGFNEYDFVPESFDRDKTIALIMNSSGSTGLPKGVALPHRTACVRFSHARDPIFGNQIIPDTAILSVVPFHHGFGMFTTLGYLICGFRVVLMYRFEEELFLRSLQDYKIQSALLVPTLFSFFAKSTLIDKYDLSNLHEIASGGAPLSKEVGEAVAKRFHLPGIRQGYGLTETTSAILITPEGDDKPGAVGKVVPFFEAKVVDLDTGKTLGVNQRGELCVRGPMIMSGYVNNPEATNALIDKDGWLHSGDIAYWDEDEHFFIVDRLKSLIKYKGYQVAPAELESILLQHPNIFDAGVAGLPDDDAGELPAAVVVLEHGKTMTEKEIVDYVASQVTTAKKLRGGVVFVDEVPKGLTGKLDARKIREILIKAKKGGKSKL
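Purified P. pyralis luciferase (10nM final) with 10uM D-luciferin and 10uM ATP (Km levels) in 50mM Tris acetate pH 7.5, 10mM Mg acetate, 0.01% Tween-20, 0.05% BSA; qHTS 6-point titration, ~60 µM downward; luminescence read.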
NPC1 prom act: NPC1 promoter activation; Huh7 NPC1 promoter luciferase reporter, 24 h; Potency, µM (doses to about 9.22 µM), inactives show top-dose activation, actives largely listed as activators; hit rate 2.4% among 320,000; further: % of control where 0% means no effect; nearly all actives have a fitted effect of over 60% in size
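Huh7 reporter cells (NPC1 promoter driving luciferase) are dosed with compound for 24 h at 37 °C, 5% CO2; luciferase detection reagent is then added and luminescence measured after 10 min at ambient temperature.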
SMN2 splice enh: increases expression of the SMN2 splice variant. HEK293 SMN2-luciferase splicing reporter, luminescence, 30-36 h. Potency, µM (highest dose often 46.1 µM), inactives show at the top dose activity change, positive = activation, hits mostly activators. hit rate 2.8% among 210,000. AID 1458; further: % of control where 0% means no effect; nearly all actives have a fitted effect of over 55% in size
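HEK293 cells carry an SMN2 minigene-luciferase reporter in which exon 7 inclusion puts luciferase in frame. Cells were seeded at 2000 cells/well, attached for 10-12 hours, then exposed to compounds for 30-36 hours at 37C before ONE-Glo luminescence.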
* marks the source's active call; other numbers are inactive results; ? = inconclusive; nt = no result given; [ ] = dose if it differs, or a comment. Only some compounds are listed: those with a hit (about 7.5% of all), similar ones and a draw of the others. The call rests on the fitted dose curve; in most records, active means well fitted curve in the direction sought with a large enough effect; inconclusive means small, poorly fitted or top-dose-only effect, or another doubt; inactive means no such curve, though single readings can be large; an effect the other way counts as inactive or inconclusive. Potency means the concentration at half of the fitted maximal effect.

SMILES	Rab9 prom act	ELG1 genotox	FLuc counter	NPC1 prom act	SMN2 splice enh
O=C(Cc1ccccc1)Nc1ccc(NC(=O)Cc2ccccc2)c(Cl)c1	1%	1%	0%	-7%	nt
CC(=O)c1ccc(NC(=O)c2nc(-c3ccccc3)n(-c3ccc(C)cc3)n2)cc1	nt	nt	15µM*	nt	nt
C/C(=N\Nc1nc2ccccc2[nH]1)c1ccc(N2CCOCC2)cc1	?	10%	1.1µM*	4µM*	?
COc1cccc(C(=O)CSc2nnc(-c3cc(OC)cc(OC)c3)o2)c1	-5%	1%	1%	-5%	1%
O=C(NCc1ccccc1)c1cccc(COc2ccc(Cl)cc2)c1	2.8µM*	?	17µM*	1.8µM*	6.3µM*
COc1ccc(/C=C/c2ccncc2)cc1OC	4%	23µM*	?	0%	10µM*
CCOC(=O)N1CCN(C(=O)CCCOc2ccccc2)CC1	1.8µM*	?	-11%[2.3 µM]	2.8µM*	13µM*
CCOc1ccccc1Nc1nc(-c2cccc(Cl)c2)c2c(n1)-c1ccccc1OC2	nt	nt	11µM*	nt	nt
Cn1c(COc2ccccc2)nc2ccccc21	?	?	15µM*	4µM*	nt
COc1ccccc1CNC(=O)[C@H](C)NC(=O)C1CCN(C(=O)[C@@H](N)C(C)C)CC1	-2%	-1%	2%	-2%	nt
N#C/C(=C\c1cccc(OCC(=O)O)c1)c1nc2ccccc2[nH]1	13%	2%	17µM*	-4%	nt
CC(=O)N(C)c1ccc(NC(=S)NC(=O)/C=C/c2ccco2)cc1	-1%	1%[9.26 µM]	?	1%	nt
OCC1CCCN(C(=S)Nc2ccc(Nc3ccccc3)cc2)C1 (configuration not stated)	2µM*	?	9.5µM*	?	?
COc1ccc(NC(=O)c2cccc(F)c2)cc1Cl	?	9.2µM*	13µM*	3.5µM*	?
O=C(NCCOc1ccccc1)c1cncc(Br)c1	?	16µM*	?	?	5%
CNC(=S)N1CCN(c2nc(-c3ccc(Cl)cc3)cs2)CC1	-1%	4%	?	-6%	nt
CCOC(=O)CNC(=O)CSc1ncnc2c1cnn2-c1ccccc1	1%	0%	0%	1%	2%
O=C(Nc1nc2c(s1)CCCC2)c1cccs1	0.71µM*	?	1.1µM*	2.8µM*	3.2µM*
O=c1c(-c2nc3ccccc3s2)cccn1Cc1ccc(Cl)cc1	?	?	13µM*	22%	-20%
COc1ccc(NC(=O)c2cccc([N+](=O)[O-])c2)cc1	?	?	?	?	43%
O=C(NC1CCCC1)c1c[nH]c2ccc(S(=O)(=O)Nc3cccc(C(F)(F)F)c3)cc2c1=O	nt	nt	?	nt	-60%
Oc1ccc(/C=N/Nc2cccc(Cl)n2)c(O)c1	8%	?	5.4µM*	?	nt
Cc1c(CC(=O)O)c(=O)oc2cc(OCc3ccc(F)cc3F)ccc12	-2%	3%	17µM*	1%	nt
CC1Cc2ccccc2N1C(=O)COC(=O)/C=C/c1ccc(F)cc1 (configuration not stated)	-1%	1%	4%	-7%	nt
COC(=O)c1sc(N2C(=O)c3oc4cc(C)c(C)cc4c(=O)c3C2c2ccccc2F)nc1C (configuration not stated)	nt	nt	-2%	nt	20%
SMILES	Rab9 prom act	ELG1 genotox	FLuc counter	NPC1 prom act	SMN2 splice enh
COc1ccc(N2CC(C(=O)OC(C)C(=O)c3ccccc3)CC2=O)cc1 (configuration not stated)	0%	2%	-1%	-11%	nt
COc1ccc(Cl)cc1NC(=O)NCCc1c(C)nn(C)c1C	nt	nt	-2%	nt	nt
O=C(COc1ccccc1)Nc1ccc(-c2nnc(-c3ccco3)o2)cc1	1.1µM*	10%	1%	?	13µM*
COc1ccc2c(c1)O[C@@H](c1cccc(C(F)(F)F)c1)[C@H](OC(=O)NC1CCCC1)C2=O	nt	nt	nt	nt	-4%
COC/C=C/C1=CC2=CC(=O)C(C)(OC(=O)c3cnc4ccccc4n3)C(=O)C2=CN1Cc1ccc2c(c1)OCO2 (configuration not stated)	nt	nt	nt	nt	-9%[9.22 µM]
O=C(CNC(=O)c1cccc(Cl)c1)NCCCSc1ccccc1	0%	-4%	-9%	0%	nt
Nc1ccccc1C(=O)C[C@H](N)C(=O)O	nt	nt	nt	nt	-11%
Cc1nn2c(=O)cc(COC(=O)c3ccc(NC(=O)COc4ccccc4F)cc3)nc2s1	nt	nt	1%	nt	nt
Cc1nnc(C)n1/N=C/c1ccc2c(c1)OCCO2	0%	?	2%	0%	14%
CCOC(=O)c1cc(S(=O)(=O)Nc2ccccc2OCC)[nH]n1	nt	nt	-18%	nt	nt
O=C1NC(=S)S/C1=C/c1ccc(N2CCOCC2)o1	11%	15%	9.5µM*	11%	-26%
CC(C)CC(=O)N=Nc1c(O)[nH]c2ccccc12	?	?	-8%	27%	-4%
CC(C)Oc1ccc(CNC(=O)c2ccc3nc(C(C)C)oc3c2)cc1	nt	nt	3%	nt	nt
COc1cc(/C=C2/C(=O)ON=C2c2ccccc2)ccc1O	-1%	3%	19µM*	-3%	-1%
COc1ccc(C(=O)Nc2nnc(SCC(=O)NCc3ccco3)s2)c(OC)c1	0.32µM*	0.52µM*	0.67µM*	0.28µM*	nt
Cc1ccc(C(=O)Nc2nnn(C)n2)cc1	?	?	17µM*	29%	?
Cc1ccnc(NC(=O)c2ccc(Br)s2)c1	1.6µM*	?	2.7µM*	1.1µM*	nt
CCOc1ccccc1NC(=O)c1sc2nc3c(cc2c1N)CN(Cc1ccccc1)CC3	nt	nt	6%	nt	-21%
Cc1c(CCC(=O)N[C@@H](CC(C)C)C(=O)O)c(=O)oc2cc3oc4c(c3cc12)CCCC4	-7%	4%	17µM*	-3%	nt
CCc1ccc(C(=O)COC(=O)c2ccccc2OC)cc1	3.2µM*	?	0.48µM*	2.2µM*	nt
Cc1ccc(S(=O)(=O)N2CCC(C(=O)NC3CC(C)(C)NC(C)(C)C3)CC2)cc1	5%	3%	-1%	-3%	nt
CC(C)c1ccc(NC(=O)C2CC3CCC2C3)cc1 (configuration not stated)	3.2µM*	21µM*	11µM*	3.5µM*	nt
COc1cc2c(cc1OC)-c1cc(NC3CCCCCCC3)nc(=O)n1CC2	1%	14%	?	-3%	-1%
O=c1oc2ccccc2cc1NCc1ccccc1O	17%	?	15µM*	1%	5%
Cc1cc(C)n2nc(C(=O)NC3CCCc4ccccc43)nc2n1 (configuration not stated)	-9%	-2%	3%	-2%	9%
